# Data published in the supplement of paper PMC11732987, “Enantioselective OTUD7B fragment discovery through chemoproteomics screening and high-throughput optimisation” (Communications Chemistry, 2025).
# A number with no mark means an inactive call.
# How the values were obtained:
# Assay in all cases: log2 ratio of Biotin-Ahx-Ub-VS probe labelling (fragment/DMSO); higher = less target engagement (more negative = stronger competition), active = hit call of the paper (q ≤ 0.05, log2 ratio ≤ -1)
# Settings in all cases: compound concentration: 200 uM; treatment time: 3 h
# USP19 = biological target: T1, USP19 (UniProt O94966)
# T1 sequence (whole entry): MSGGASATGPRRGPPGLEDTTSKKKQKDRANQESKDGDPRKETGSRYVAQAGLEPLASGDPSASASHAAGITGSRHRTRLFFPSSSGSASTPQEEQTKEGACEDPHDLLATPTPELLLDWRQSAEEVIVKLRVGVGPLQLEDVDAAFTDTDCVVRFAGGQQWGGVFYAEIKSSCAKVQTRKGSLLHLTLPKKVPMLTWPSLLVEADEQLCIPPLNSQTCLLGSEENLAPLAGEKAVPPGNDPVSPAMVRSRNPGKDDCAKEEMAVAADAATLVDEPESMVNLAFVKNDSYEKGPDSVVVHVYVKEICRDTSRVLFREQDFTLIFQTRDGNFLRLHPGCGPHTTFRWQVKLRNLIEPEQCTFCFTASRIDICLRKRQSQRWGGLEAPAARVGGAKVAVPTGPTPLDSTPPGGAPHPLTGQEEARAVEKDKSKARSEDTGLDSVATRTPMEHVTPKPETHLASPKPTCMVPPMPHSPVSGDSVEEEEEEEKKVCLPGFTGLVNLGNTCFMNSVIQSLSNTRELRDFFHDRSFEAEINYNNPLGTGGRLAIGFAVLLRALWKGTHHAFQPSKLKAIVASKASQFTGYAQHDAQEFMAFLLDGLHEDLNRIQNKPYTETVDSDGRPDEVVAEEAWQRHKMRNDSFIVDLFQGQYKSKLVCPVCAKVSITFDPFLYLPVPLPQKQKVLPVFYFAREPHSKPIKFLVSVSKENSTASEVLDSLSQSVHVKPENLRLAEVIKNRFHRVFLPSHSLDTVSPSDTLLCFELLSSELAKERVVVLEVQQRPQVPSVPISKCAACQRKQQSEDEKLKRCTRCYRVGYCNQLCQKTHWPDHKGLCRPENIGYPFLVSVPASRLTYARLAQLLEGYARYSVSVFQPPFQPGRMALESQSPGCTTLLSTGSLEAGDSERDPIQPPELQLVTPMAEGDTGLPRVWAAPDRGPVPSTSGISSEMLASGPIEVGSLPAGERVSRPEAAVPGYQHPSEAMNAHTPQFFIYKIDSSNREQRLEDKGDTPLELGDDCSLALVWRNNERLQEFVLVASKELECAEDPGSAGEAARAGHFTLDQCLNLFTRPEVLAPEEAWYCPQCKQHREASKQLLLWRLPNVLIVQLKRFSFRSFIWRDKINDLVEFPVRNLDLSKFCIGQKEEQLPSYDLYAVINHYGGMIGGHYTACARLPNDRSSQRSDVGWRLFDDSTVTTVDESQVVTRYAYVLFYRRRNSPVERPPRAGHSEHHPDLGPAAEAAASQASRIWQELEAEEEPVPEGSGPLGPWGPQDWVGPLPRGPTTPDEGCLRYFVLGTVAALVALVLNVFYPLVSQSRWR
# Method in brief: (§1)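 Labelling with Biotin-Ahx-Ub-VS (0.5 µM final, 1 h) followed a 3 h triplicate treatment of HEK293T lysate (495 µg per sample, Tris/CHAPS/IGEPAL buffer with protease inhibitors) with fragment at 200 µM or vehicle. Labelled DUBs were NeutrAvidin-enriched, digested with LysC and trypsin, and run by diaPASEF LC-MS/MS. The values, average log2 fragment/vehicle ratios by unpaired t-test, come from global-median-normalised Spectronaut label-free quantities. Proteins with ≥2 unique peptides were used.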
# USP24 = USP24 (UniProt Q9UPU5)
# USP24, sequence (Q9UPU5 whole entry): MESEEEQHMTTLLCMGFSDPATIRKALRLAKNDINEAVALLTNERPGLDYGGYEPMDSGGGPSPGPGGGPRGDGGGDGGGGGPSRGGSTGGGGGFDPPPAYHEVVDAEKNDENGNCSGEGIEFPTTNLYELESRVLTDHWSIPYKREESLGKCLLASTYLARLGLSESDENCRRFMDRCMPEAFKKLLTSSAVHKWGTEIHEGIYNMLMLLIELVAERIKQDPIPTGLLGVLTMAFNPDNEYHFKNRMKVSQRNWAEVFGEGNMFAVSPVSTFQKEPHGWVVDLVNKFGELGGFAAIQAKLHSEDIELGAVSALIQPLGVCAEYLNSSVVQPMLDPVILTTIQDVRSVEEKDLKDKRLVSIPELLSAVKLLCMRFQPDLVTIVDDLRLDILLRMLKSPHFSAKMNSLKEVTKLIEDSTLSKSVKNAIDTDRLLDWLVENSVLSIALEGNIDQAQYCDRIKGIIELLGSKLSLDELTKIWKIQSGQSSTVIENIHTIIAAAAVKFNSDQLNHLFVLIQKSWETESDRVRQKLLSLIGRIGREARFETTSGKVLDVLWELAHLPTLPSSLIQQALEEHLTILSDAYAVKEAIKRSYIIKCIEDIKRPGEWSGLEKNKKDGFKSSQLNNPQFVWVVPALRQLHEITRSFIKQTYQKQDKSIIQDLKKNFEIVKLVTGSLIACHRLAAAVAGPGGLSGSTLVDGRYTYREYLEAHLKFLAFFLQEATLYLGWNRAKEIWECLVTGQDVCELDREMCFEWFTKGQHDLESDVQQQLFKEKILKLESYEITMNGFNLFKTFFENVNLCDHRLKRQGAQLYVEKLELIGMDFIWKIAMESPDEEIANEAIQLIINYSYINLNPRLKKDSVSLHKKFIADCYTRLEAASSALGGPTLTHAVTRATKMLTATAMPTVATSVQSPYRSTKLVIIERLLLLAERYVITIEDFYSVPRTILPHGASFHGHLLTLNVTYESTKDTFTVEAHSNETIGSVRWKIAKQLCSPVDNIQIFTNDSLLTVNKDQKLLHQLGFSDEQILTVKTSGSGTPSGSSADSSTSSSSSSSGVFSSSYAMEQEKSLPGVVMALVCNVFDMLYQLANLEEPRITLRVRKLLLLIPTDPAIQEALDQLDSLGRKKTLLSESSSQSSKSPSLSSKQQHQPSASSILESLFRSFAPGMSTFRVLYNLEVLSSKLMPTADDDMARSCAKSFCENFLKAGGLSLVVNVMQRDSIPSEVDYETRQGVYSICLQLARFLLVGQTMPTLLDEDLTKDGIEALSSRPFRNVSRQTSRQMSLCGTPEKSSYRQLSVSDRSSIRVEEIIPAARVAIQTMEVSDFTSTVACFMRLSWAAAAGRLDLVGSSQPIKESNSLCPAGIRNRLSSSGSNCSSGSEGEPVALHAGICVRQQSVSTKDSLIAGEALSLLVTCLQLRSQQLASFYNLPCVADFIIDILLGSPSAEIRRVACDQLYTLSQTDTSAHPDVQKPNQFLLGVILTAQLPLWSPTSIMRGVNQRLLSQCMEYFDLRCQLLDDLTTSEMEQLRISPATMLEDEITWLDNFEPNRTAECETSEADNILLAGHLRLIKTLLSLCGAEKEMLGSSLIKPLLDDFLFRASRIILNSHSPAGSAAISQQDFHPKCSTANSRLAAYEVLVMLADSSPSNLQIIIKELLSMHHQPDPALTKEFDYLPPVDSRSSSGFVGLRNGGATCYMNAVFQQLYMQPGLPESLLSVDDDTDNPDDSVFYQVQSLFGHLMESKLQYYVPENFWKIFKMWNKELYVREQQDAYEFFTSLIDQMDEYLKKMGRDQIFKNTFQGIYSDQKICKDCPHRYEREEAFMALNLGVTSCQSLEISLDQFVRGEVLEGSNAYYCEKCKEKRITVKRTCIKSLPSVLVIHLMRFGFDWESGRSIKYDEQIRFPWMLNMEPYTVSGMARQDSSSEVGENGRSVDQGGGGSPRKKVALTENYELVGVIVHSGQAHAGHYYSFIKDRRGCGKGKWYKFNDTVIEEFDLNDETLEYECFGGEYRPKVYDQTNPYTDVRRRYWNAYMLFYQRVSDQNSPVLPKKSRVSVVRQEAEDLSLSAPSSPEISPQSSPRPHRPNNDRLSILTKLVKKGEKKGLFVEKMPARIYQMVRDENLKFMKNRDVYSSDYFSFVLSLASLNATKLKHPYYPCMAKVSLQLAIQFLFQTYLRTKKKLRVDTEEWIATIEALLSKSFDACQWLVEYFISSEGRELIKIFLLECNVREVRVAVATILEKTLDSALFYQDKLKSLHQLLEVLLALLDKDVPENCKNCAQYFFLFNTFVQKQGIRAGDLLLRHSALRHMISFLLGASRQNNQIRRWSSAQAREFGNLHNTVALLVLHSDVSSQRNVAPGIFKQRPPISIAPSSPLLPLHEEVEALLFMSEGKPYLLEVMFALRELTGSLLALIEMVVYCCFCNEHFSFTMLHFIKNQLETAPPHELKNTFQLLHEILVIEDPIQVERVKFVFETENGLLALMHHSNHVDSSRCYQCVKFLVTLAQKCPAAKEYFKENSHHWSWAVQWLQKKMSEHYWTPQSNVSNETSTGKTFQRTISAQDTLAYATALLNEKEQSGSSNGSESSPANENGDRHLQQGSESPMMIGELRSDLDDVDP
# Method in brief: as §1
# USP25 = biological target: T2, USP25 (UniProt Q9UHP3)
# T2 sequence (whole entry): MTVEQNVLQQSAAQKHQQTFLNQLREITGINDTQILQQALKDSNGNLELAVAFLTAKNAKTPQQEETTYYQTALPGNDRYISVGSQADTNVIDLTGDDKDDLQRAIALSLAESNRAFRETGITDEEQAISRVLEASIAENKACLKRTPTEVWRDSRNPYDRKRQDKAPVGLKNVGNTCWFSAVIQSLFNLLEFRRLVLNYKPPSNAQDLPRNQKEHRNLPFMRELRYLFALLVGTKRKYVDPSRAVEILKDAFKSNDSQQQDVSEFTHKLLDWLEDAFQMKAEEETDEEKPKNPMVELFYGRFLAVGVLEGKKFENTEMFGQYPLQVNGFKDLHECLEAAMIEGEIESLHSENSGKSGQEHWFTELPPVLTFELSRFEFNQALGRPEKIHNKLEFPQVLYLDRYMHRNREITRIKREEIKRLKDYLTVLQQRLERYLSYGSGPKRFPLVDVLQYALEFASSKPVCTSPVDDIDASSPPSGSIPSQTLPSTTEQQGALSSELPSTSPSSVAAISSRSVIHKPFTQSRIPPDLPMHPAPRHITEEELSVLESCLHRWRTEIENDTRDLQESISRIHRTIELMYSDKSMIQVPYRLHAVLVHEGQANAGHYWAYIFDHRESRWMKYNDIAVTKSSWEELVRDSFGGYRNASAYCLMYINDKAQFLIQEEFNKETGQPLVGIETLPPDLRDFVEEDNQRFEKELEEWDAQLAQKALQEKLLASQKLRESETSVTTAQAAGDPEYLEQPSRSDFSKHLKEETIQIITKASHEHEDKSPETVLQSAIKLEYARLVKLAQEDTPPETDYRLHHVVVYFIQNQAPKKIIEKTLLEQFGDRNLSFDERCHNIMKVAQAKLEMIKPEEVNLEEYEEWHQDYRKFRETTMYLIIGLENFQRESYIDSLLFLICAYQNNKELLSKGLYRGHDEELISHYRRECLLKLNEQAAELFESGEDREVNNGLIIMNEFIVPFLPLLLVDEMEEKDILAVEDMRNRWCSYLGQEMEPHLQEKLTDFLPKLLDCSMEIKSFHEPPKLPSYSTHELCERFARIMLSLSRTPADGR
# Method in brief: as §1
# USP28 = biological target: T3, USP28 (UniProt Q96RU2)
# T3 sequence (whole entry): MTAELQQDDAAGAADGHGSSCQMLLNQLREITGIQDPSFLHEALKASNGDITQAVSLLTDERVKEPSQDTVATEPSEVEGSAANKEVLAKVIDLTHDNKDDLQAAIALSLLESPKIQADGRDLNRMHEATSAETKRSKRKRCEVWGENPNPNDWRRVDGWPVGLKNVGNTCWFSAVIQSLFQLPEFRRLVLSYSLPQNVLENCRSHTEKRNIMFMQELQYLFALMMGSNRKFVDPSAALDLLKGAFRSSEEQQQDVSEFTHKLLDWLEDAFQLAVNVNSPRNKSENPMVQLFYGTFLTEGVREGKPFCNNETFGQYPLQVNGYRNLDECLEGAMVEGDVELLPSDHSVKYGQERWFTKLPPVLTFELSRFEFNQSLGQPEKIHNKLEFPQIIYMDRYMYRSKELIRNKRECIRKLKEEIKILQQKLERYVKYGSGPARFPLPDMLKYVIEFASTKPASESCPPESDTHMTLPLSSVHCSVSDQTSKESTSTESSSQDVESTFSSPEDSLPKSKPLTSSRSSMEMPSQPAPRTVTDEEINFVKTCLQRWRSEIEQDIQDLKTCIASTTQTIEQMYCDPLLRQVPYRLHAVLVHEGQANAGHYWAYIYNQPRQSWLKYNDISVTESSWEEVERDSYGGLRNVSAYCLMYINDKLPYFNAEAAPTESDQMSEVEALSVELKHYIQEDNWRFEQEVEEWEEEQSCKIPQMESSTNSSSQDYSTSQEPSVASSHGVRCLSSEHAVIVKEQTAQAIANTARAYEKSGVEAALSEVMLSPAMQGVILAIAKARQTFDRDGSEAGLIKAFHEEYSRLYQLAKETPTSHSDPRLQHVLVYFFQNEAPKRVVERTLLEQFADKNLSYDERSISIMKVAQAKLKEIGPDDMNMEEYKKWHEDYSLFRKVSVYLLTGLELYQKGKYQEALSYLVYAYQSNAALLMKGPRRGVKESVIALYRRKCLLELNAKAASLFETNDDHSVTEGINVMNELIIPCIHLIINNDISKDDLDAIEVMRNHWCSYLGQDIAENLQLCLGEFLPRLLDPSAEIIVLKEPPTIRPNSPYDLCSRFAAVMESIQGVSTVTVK
# Method in brief: as §1
structure (smiles),measurement,setting,value
NS(=O)(=O)c1ccc(Cl)c(NC(=O)CCl)c1,log2 ratio of Biotin-Ahx-Ub-VS probe labelling,USP19,-0.307
same,log2 ratio of Biotin-Ahx-Ub-VS probe labelling,USP24,-0.149
same,log2 ratio of Biotin-Ahx-Ub-VS probe labelling,USP25,-1.57 (active)
same,log2 ratio of Biotin-Ahx-Ub-VS probe labelling,USP28,-1.42 (active)
